# Test results reported in PubChem BioAssay (NCI).
# Compounds without any hit were thinned out: in the full panel of roughly 83,000, 20% have a hit.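 Each cell line was grown in a 96-well plate and treated with one concentration of compound for 48 hours. Values below 10 were considered active.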 The source made the active and inactive calls.
# Test system: LOX IMVI melanoma
# Assay: NCI-60 one-dose screen, 48 h (100 = growth as untreated, 0 = no growth, -100 = all killed)
# Settings: 10 µM
# Method: Growth inhibition of the LOX IMVI human tumor cell line is measured as a screen for anti-cancer activity. Cells are grown in 96 well plates and exposed to the test compound for 48 hours. Compounds are tested at a single concentration, which is 10^-5 M for most compounds. The reported endpoint is percent growth (GI% or GIPRCNT), where numbers from 0 - 100% represent growth inhibition, and numbers from -100% - 0 represent cell death. For example, a value of 40 represents 60% growth inhibition. A value of 0 means no net growth occurred over the course of the experiment. A value of -40 indicates 40% of cells at the beginning of the experiment died by the end of the experiment. A value of -100 means all cells are dead at the end of the experiment.
# NCI-60 Human Tumor Cell Lines Screen was performed using the standard one-dose NCI protocol, which is described in more detail at https://dtp.cancer.gov/discovery_development/nci-60/default.htm.
# Compounds with GIPRCNT values below 10 were considered active. Activity score was based on GIPRCNT using the following formula: […]
# Score is 0 for GIPRCNT values of 100 or above, 50 for GIPRCNT values of 0, and 100 for GIPRCNT values of -100.
row,Structure (SMILES),growth
1,COc1ccc(-c2nc3cc(C)ccc3n2CC(=O)N=Nc2c(O)[nH]c3ccc(OC)cc23)cc1,-98% (active)
2,COc1ccc2[nH]c(=O)c(CSc3nccc(-c4ccc(OC)c(OC)c4)n3)cc2c1,24.5% (inactive)
3,CC(=O)OC[C@@]1(C)C2CC[C@]3(C)C(CC=C4C5CC(C)(C)CC[C@]5(C(=O)Nc5ccc(C)cc5)CC[C@]43C)[C@@]2(C)C[C@@H](OC(C)=O)[C@@H]1OC(C)=O (stereo not given in full),12.5% (inactive)
4,CC(=O)NNc1ccc2nnc(-c3ccccc3)n2n1,99.3% (inactive)
5,COc1ccccc1C(=O)NN1C(=O)/C(=C/C2=Cc3ccccc3OC2)SC1=S,94% (inactive)
6,CCCCSc1nc(NCCc2c[nH]c3ccccc23)c(C#N)c(-c2ccc(F)cc2)n1,36.1% (inactive)
7,COC(=O)C[C@](O)(CCCC(C)(C)O)C(=O)O[C@H]1C(OC)=C[C@@]23CCCN2CCc2cc4c(cc2[C@@H]13)OCO4,-82.4% (active)
8,CC(C)C(C(=O)O)n1c(O)c(/C=C2/C=c3cc4c(cc3=NC2=O)OCO4)sc1=S (stereo not given),94% (inactive)
9,N/C(=N\N=C\c1ccc([N+](=O)[O-])cc1)c1c(N)nc(=S)[nH]c1-c1ccc(Cl)cc1Cl,96.5% (inactive)
10,O=C(c1ccccc1)c1ccc2nc(-c3ccc(F)cc3)[nH]c2c1,14.3% (inactive)
11,Cn1cc(-c2cc(N)n3nc(-c4cn(C)c5ccc(Cl)cc45)cc3n2)c2ccccc21,110% (inactive)
12,CNS(=O)(=O)c1ccc(Nc2ccc(C(F)(F)F)cc2)c(-c2cn(C)cn2)c1,43.1% (inactive)
13,COc1ccc(C2=NN(c3ccccc3)C(c3ccc(OCc4ccccc4)c(OC)c3)C2)cc1OC (stereo not given),105% (inactive)
14,COc1c(F)ccc(C(=O)Nc2ccc3nc(NC(=O)C4CCCN(S(=O)(=O)c5ccc(Br)s5)C4)sc3c2)c1F (stereo not given),79.3% (inactive)
15,C=C1CC[C@@H]2[C@]3(C)COC(c4ccco4)O[C@@H]3CC[C@@]2(C)[C@@H]1C/C=C1/C(=O)OCC1OC(C)=O (stereo not given in full),-100% (active)
16,C=C1CC[C@@H]2[C@]3(C)COC(c4cn[nH]c4-c4ccc(Br)cc4)O[C@@H]3CC[C@@]2(C)[C@@H]1C/C=C1/C(=O)OCC1O (stereo not given in full),-100% (active)
17,CN(C)c1nc(NCCNS(=O)(=O)c2ccc(C(=O)/C=C/c3ccc(C(F)(F)F)cc3)cc2)nc(Nc2ccc(F)cc2)n1,-100% (active)
18,O=C1N/C(=N\c2nccs2)S/C1=C\C=C/c1ccccc1,28.3% (inactive)
19,COc1cc2c(c(OC)c1OC)C(=O)CC(c1cccc(NC(=O)c3cc(NC(=O)[C@H](C)N)ccc3Cl)c1)O2 (stereo not given in full),15.7% (inactive)
20,COc1ccc2c(c1)c(-c1cc3nc(-c4cn(C)c5ncccc45)cc(N)n3n1)cn2C,-100% (active)

row,Structure (SMILES),growth
1,Clc1ccc(-c2ccc(OCCCN3CCN(c4ccncc4)CC3)cc2)cc1,-89.8% (active)
2,COc1ccc2c(c1)C(=N/N=C(\C)c1ccc(OC)c(S(N)(=O)=O)c1)C(=O)N2,95% (inactive)
3,CN(C)CCCNC(=O)c1cc(NC(=O)c2cc(NC(=O)c3ccc(C#Cc4ccccc4)cc3)cn2C)cn1C,-100% (active)
4,CC(=O)OCC1OC(OC2C(COC(C)=O)OC(n3cc(COc4ccc5ccc(=O)oc5c4)nn3)C(OC(C)=O)C2OC(C)=O)C(OC(C)=O)C(OC(C)=O)C1OC(C)=O (stereo not given),104% (inactive)
5,COc1ccc(/C=C/c2nc3ccccc3c(=O)n2CC(=O)Nc2ccc(OC)cc2)cc1,64.8% (inactive)
6,CN(C)c1ccnc(CNCCSC2(c3ccccc3)c3ccccc3C=Cc3ccccc32)c1,-96.2% (active)
7,O=[N+]([O-])c1ccc(/C=C/c2nc3ccccc3n3c(=S)[nH]nc23)cc1,91.3% (inactive)
8,C#CCOc1cc(N(CC)CC)ccc1C(C(=O)NC(C)(C)C)N(C(=O)C1CCc2cc(F)ccc2O1)c1cc(C)cc(C)c1 (stereo not given),32.5% (inactive)
9,COc1ccc(-c2ccc(SCC(=O)NCCc3ccc(S(N)(=O)=O)cc3)nn2)cc1,89.1% (inactive)
10,CC(=O)c1c(N)c(C#N)cn1-c1ccc(Cl)cc1Cl,99.2% (inactive)
11,COc1cccc(-c2nc(Nc3ccc(S(N)(=O)=O)cc3)c3ccccc3n2)c1,24.8% (inactive)
12,CCCCSc1nc(NCCc2c[nH]c3ccccc23)c(C#N)c(-c2ccccc2)n1,-34% (active)
13,COc1ccc(C(=O)/C=C/c2cc3c(cc2Br)OCO3)cc1S(N)(=O)=O,-85.5% (active)
14,COc1ccc(-c2ccnc(SCc3cc4ccccc4[nH]c3=O)n2)cc1,49.9% (inactive)
15,CC(C)c1sc(NC(=O)c2cc(NC(=O)c3cc(NC(=O)c4cscn4)cn3C)cn2C)nc1C(=O)NCCCN(C)C,-94% (active)
16,Brc1ccc(-c2n(Cc3ccc4ccccc4c3)c(-c3ccccc3)c(-c3ccccc3)[n+]2Cc2ccc3ccccc3c2)cc1,-92.6% (active)
17,CN(C)CCCNC(=O)c1cc(NC(=O)c2cc(NC(=O)c3ccc(/C=C/c4ccccc4)cc3)cn2C)cn1C,-86.1% (active)
18,Cc1ccc(-c2nc(Nc3ccccc3S(N)(=O)=O)c3ccccc3n2)cc1,9.36% (active)
19,Nc1nc(-c2ccccc2)c(N=Nc2ccc([N+](=O)[O-])cc2Cl)s1,98% (inactive)
20,CCCSc1nc(NCCc2c[nH]c3ccccc23)c(C#N)c(-c2ccc(OC)cc2)n1,37.1% (inactive)
